Data published in PubChem BioAssay (Tox21).
Where “and” joins values, the source holds several entries; their conditions need not be identical. Equal entries are not always repeated. Records with an inconclusive call do not appear. Some structures have more than one record in an assay (separate samples or runs), and their calls can disagree. Calls of active or inactive are those of the source. Unless noted, calls come from the whole dose curve. Numbered stars: 1 amine (or outer) side, 2 acyl side, 3 side chain; on linkers, the order of the positions; unused ones are H or OH. Bridge positions count the residues as written; N and C are the ends. Square brackets hold non-standard residues; d marks the D form. Peptide text beside a SMILES is read from it. I, II: the chains in the order shown. Actinocin(9to1) = Cc1c2oc3c(C)ccc(C(=O)[*:1])c3nc-2c(C(=O)[*:2])c(N)c1=O; NMeV = CN[C@H](C(=O)O)C(C)C; Sar = CNCC(=O)O

Key:
[1] = Nuclear factor erythroid 2-related factor 2/antioxidant responsive element (Nrf2/ARE) small molecule agonists: qHTS cell viability counter screen in human keratinocytes (AID 1919968; active = well fitted curve in the direction sought with a large enough effect in the repeat runs; an effect the other way counts as inactive or inconclusive; note: nearly all actives have a fitted effect of over 55% in size; note: potency is the fitted concentration of half-maximal effect)
Procedure, shortened: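 Cells of the KeratinoSens line were plated at 1,500 per well and left for 5 h before compound transfer from DMSO stocks. After a 23 h incubation (37 C, 5% CO2), CellTiter-Fluor was added. Signal was taken as fluorescence intensity 1 h later.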

[2] = Nuclear factor erythroid 2-related factor 2/antioxidant responsive element (Nrf2/ARE) small molecule agonists: luciferase reporter gene qHTS assay in human keratinocytes (AID 1919969); note: nearly all actives have a fitted effect of over 35% in size; note: potency is the fitted concentration of half-maximal effect
[3] = target: Gonadotropin-releasing hormone receptor (Homo sapiens) (UniProt P30968); test: Human gonadotropin-releasing hormone receptor (GnRHR) small molecule agonists, calcium flux assay in GnRHR-HEK293 cells (AID 1920063); note: nearly all actives have a fitted effect of over 35% in size
Chain of Gonadotropin-releasing hormone receptor (Homo sapiens) (P30968 whole entry, looked up): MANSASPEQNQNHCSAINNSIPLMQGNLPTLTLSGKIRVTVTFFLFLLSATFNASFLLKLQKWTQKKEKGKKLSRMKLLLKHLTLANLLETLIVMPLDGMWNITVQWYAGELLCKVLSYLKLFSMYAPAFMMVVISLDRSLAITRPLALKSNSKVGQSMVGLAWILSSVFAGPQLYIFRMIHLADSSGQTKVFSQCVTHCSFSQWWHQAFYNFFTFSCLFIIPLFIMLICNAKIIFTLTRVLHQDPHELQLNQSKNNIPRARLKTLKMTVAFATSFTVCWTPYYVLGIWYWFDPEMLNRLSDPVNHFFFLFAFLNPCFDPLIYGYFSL
Procedure, shortened: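 Compounds dissolved in DMSO are pin-transferred onto dye-loaded GnRHR-HEK293 cells, which were seeded 18 h before at 37 C/5% CO2. Calcium signal is read as fluorescence intensity at 1 s intervals for 3 min.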

[4] = target: KiSS-1 receptor (Homo sapiens) (UniProt Q969F8); test: Human kisspeptin (KISS1R) small molecule agonists, calcium flux assay in KISS1R-HEK293 cells (AID 1920064; active = well fitted curve in the direction sought with a large enough effect in the repeat runs; an effect the other way counts as inactive or inconclusive)
Chain of KiSS-1 receptor (Homo sapiens) (Q969F8 whole entry, looked up): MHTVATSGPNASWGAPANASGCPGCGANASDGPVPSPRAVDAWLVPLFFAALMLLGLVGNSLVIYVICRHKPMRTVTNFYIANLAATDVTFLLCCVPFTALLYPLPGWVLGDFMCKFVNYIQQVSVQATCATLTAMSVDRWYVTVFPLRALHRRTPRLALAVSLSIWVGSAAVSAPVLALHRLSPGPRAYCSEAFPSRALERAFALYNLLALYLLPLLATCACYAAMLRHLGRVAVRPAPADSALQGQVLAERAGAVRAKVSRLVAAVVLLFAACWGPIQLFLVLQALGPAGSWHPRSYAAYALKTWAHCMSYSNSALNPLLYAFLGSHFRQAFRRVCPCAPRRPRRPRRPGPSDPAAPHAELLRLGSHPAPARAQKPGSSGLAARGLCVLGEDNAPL
Procedure, shortened: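 Cell line: HEK293, stable human KISS1R. Dye loading 1 h at 37 C after 18 h culture. Read: kinetic fluorescence, 480/540 nm, 3 min at 1 s intervals.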

[5] = G protein-coupled receptor (GPCR) small molecule agonists, calcium flux assay: HEK293 wild type cell line counter screen (AID 1920065)
Procedure, shortened: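 Tox21 10K compounds, 15 concentrations each in triplicate, pin-transferred in DMSO onto dye-loaded cells; kinetic read at 480/540 nm for 3 min, 1 s intervals.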

[6] = p53 small molecule agonists, cell-based qHTS assay with human liver microsomes (AID 1963577)
Procedure, shortened: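 p53RE-bla cells, 4,000/well, compound added after 5 h, with human liver microsomes 0.5 mg/mL and NADPH 0.5 mg/mL final; 16 h at 37 C, then LiveBLAzer 2 h RT, fluorescence.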

[7] = p53 small molecule agonists, cell-based qHTS assay with rat liver microsomes (AID 1963578)
Procedure, shortened: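 p53RE-bla cells, 4,000/well, pre-incubated 5 h, then given compounds plus rat liver microsomes (0.5 mg/mL final) and NADPH (0.5 mg/mL final). Incubation 16 h at 37 C; beta-lactamase reporter read by LiveBLAzer fluorescence after 2 h at room temperature.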

[8] = p53 small molecule agonists, cell-based qHTS assay with rat liver microsomes: qHTS cell viability counter screen (AID 1963580); note: nearly all actives have a fitted effect of over 45% in size
Procedure, shortened: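 Counter screen for cytotoxicity under metabolic activation: rat liver microsomes and NADPH, 0.5 mg/mL final each, added with compounds to p53RE-bla HCT-116 cells; 16 h at 37 C, then ATP luminescence read.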

[9] = p53 small molecule agonists, cell-based qHTS assay (AID 1963582; active = well fitted activation curve with a large enough effect in the signal ratio in the repeat runs, not every such curve was filed as active; the % refers to the signal ratio; note: potency is the fitted concentration of half-maximal effect)
Procedure, shortened: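 16 h compound exposure (37 C) of p53 response element–bla cells, preceded by 5 h recovery at 37 C/5% CO2; read-out via LiveBLAzer B/G FRET substrate, 2 h RT, fluorescence intensity.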

[10] = target: 5-hydroxytryptamine receptor 2A (Homo sapiens) (UniProt P28223); test: 5-hydroxytryptamine receptor 2A (HTR2A) small molecule agonists, cell-based qHTS assay (AID 1963587); note: nearly all actives have a fitted effect of over 30% in size
Chain of 5-hydroxytryptamine receptor 2A (Homo sapiens) (P28223 whole entry, looked up): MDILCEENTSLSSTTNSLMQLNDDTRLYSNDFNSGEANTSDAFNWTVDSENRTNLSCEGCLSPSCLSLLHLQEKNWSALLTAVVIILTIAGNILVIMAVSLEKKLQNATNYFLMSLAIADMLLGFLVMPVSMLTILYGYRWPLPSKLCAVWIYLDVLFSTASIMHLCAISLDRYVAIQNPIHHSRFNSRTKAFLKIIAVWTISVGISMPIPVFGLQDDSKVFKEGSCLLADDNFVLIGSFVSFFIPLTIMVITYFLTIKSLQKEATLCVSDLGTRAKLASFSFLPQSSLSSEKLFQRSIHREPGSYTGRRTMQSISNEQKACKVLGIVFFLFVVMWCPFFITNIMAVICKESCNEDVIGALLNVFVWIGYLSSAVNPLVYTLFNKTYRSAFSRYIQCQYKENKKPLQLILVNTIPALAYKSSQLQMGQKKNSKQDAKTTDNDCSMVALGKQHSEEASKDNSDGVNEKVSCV
Procedure, shortened: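 HTR2A-CHO cells, plated 18 h at 37 C/5% CO2, dye-loaded 1 h at 37 C; compounds in DMSO added by pin tool (agonist mode). Intracellular calcium flux read as kinetic fluorescence on FDSS over 2 min at 1 s intervals.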

[11] = target: Muscarinic acetylcholine receptor M1 (Homo sapiens) (UniProt P11229); test: Cholinergic receptor muscarinic 1 (CHRM1) small molecule antagonists, cell-based qHTS assay (AID 1963588); note: nearly all actives have a fitted effect of over 40% in size
Chain of Muscarinic acetylcholine receptor M1 (Homo sapiens) (P11229 whole entry, looked up): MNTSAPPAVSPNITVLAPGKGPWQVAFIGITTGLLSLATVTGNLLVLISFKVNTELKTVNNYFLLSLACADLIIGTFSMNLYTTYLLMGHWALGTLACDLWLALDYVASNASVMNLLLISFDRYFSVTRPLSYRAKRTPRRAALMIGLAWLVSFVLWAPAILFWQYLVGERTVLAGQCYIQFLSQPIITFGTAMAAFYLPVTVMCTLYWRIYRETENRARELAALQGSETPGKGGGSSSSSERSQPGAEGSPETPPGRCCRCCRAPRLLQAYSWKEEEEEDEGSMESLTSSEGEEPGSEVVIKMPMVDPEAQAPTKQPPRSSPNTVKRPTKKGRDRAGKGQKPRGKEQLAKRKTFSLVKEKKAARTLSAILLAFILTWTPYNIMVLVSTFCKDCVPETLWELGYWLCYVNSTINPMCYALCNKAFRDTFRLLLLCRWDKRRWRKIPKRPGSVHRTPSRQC
Procedure, shortened: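 Compounds were tested at 15 concentrations in three independent runs. Dye-loaded CHRM1-CHO cells were exposed 5 min at room temperature before stimulation by acetylcholine added at 50nM. Intracellular calcium was read kinetically on FDSS for 3 min.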

[12] = cAMP Responsive Elements (CRE) small molecule agonists, cell-based qHTS assay (AID 1963590)
Procedure, shortened: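 HEK 293T cells stably bearing CRE-bla were plated at 2,000 cells per well and rested 18 h. Compounds, positive controls or DMSO were added for 3 h at 37 C. LiveBLAzer B/G substrate was then loaded for 2 h at room temperature.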

[13] = cAMP Responsive Elements (CRE) small molecule antagonists, cell-based qHTS assay (AID 1963591; active = well fitted inhibition curve with a large enough effect in the signal ratio in the repeat runs, not every such curve was filed as active; the % refers to the signal ratio)
Procedure, shortened: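 First, CRE-bla HEK293T cells settled 18 h at 37 C. Next, compound and 0.25 uM final NKH477 were applied for 3 h. Last, LiveBLAzer B/G substrate was loaded for 2 h at room temperature.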

[14] = target: Beta-2 adrenergic receptor (Homo sapiens) (UniProt P07550); test: Adrenergic beta2 receptor (ADRB2) small molecule antagonists, cell-based qHTS assay (AID 1963592); note: series mostly up to about 92 µM; nearly all actives have a fitted effect of over 50% in size
Chain of Beta-2 adrenergic receptor (Homo sapiens) (P07550 whole entry, looked up): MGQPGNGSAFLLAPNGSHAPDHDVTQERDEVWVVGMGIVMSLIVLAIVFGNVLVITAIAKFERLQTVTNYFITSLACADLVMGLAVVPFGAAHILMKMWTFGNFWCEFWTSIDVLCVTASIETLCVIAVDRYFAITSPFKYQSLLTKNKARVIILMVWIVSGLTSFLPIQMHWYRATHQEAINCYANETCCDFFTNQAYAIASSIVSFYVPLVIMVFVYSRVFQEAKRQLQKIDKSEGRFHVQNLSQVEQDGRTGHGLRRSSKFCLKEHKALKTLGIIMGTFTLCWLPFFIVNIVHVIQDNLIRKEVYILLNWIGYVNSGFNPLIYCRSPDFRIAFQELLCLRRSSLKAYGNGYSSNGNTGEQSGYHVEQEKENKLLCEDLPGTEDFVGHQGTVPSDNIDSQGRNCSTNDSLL
Procedure, shortened: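 Assay format: CHO-ADRB2 cells, 18-20hr seeding at 37C/5% CO2, then compound plus 1nM isoproterenol agonist mix for 0.5hr RT. Homogeneous time-resolved fluorescence cAMP detection after 1hr, expressed as 665/615 nm ratio.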

[15] = target: D(2) dopamine receptor (Homo sapiens) (UniProt P14416); test: Dopamine D2 receptor (DRD2) small molecule agonists, cell-based qHTS assay (AID 1963594); note: nearly all actives have a fitted effect of over 35% in size
Chain of D(2) dopamine receptor (Homo sapiens) (P14416 whole entry, looked up): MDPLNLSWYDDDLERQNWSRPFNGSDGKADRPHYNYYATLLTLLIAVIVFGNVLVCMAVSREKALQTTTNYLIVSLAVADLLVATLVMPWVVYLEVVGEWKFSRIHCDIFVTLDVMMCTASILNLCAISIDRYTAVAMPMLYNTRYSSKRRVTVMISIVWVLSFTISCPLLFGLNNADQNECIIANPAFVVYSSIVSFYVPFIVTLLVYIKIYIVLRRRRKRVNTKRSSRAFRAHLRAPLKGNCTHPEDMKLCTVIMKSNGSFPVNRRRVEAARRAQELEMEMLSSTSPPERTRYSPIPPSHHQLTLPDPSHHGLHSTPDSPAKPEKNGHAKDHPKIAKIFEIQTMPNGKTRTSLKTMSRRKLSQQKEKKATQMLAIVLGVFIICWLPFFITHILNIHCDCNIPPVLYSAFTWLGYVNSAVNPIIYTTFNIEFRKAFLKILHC
Procedure, shortened: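 HEK293 cells stably expressing DRD2 were cultured 24 h at 37 C, then given Ro20-1724 (0.1 mM final) and compounds for 10 min at room temperature. NKH477 (200nM) was then added for 30 min. cAMP was read by HTRF.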

[16] = target: D(2) dopamine receptor (Homo sapiens) (UniProt P14416); test: Dopamine D2 receptor (DRD2) small molecule antagonists, cell-based qHTS assay (AID 1963595; active = well fitted inhibition curve with a large enough effect in the signal ratio in the repeat runs, with a control signal flat; the % refers to the signal ratio)
Procedure, shortened: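 Antagonism was scored as restored cAMP in HEK293-DRD2 cells. These cells were stimulated with 200 nM NKH477 and 12 nM quinpirole for 30 min at room temperature, in the presence of 0.1 mM Ro20-1724.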

[17] = p53 small molecule agonists, cell-based qHTS assay: qHTS cell viability counter screen (AID 1963581); note: nearly all actives have a fitted effect of over 45% in size
Procedure, shortened: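 ATP content measured by luminescence in HCT-116 p53RE-bla cells treated 16 h at 37 C, same wells as the reporter screen.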

[18] = target: Muscarinic acetylcholine receptor M1 (Homo sapiens) (UniProt P11229); test: Cholinergic receptor muscarinic 1 (CHRM1) small molecule agonists, cell-based qHTS assay (AID 1963589); note: nearly all actives have a fitted effect of over 35% in size
Procedure, shortened: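 Homogeneous fluorescence calcium flux, agonist mode. Human M1-expressing CHO cells; compound dosed at 15 concentrations, three independent runs; signal sampled every 1 sec.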

[19] = target: Beta-2 adrenergic receptor (Homo sapiens) (UniProt P07550); test: Adrenergic beta2 receptor (ADRB2) small molecule agonists, cell-based qHTS assay (AID 1963593);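 note: CHO cells stably overexpressing human ADRB2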
Procedure, shortened: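 CHO cells stably over-expressing ADRB2 were plated overnight at 37C, then dosed with compounds plus a stimulation mix containing 100uM IBMX and 25uM Ro-20-1724 for 0.5hr at room temperature. cAMP was measured by HTRF competition, 1hr.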

[20] = target: 5-hydroxytryptamine receptor 2A (Homo sapiens) (UniProt P28223); test: 5-hydroxytryptamine receptor 2A (HTR2A) small molecule antagonists, cell-based qHTS assay (AID 1963586); note: nearly all actives have a fitted effect of over 45% in size
Procedure, shortened: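 CHO cells stably expressing human HTR2A were plated for 18 h at 37 C, then loaded with calcium dye for 1 h. Compounds were preincubated 5 min at room temperature before DOI (4 nM solution) was added. Kinetic fluorescence was read for 3 min.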

Measured: Potency

NCCOCCN
not listed: [17] | [18] | [19] | [20]
inactive: all other assays above

C/C=C/c1ccc(OC)c(OC)c1
not listed: [13] | [16] | [20]
inactive: all other assays above

CC(C)(c1ccc(O)cc1)c1ccc(O)cc1
inactive and 62.2 µM (active): [2]
not listed: [9] | [10] | [11] | [16] | [18] | [19] | [20]
inactive: all other assays above

CC(C)=CCC[C@H](C)CC=O
not listed: [10] | [11] | [18] | [20]
inactive: all other assays above

CC(C)=CCCC(C)CC=O (stereo not drawn)
not listed: [10] | [11] | [18] | [20]
inactive: all other assays above

CCN(CC)CCNC(=O)c1ccc(NC(C)=O)cc1
not listed: [10] | [13] | [15] | [16] | [18]
inactive: all other assays above

Cc1c2oc3c(C)ccc(C(=O)N[C@@H]4C(=O)N[C@H](C(C)C)C(=O)N5CCC[C@H]5C(=O)N(C)CC(=O)N(C)[C@@H](C(C)C)C(=O)O[C@@H]4C)c3nc-2c(C(=O)N[C@@H]2C(=O)N[C@H](C(C)C)C(=O)N3CCC[C@H]3C(=O)N(C)CC(=O)N(C)[C@@H](C(C)C)C(=O)O[C@@H]2C)c(N)c1=O (I: T[dV]P[Sar][NMeV] / II: T[dV]P[Sar][NMeV]; ester I:1-I:C, II:1-II:C; linker I:N-II:N via Actinocin(9to1))
inactive and 42.2 nM (active): [2]
active: [1] 42.1 nM | [9] 2.2 nM
not listed: [10] | [11] | [12] | [13] | [17] | [18] | [20]
inactive: all other assays above

C1=C\CC/C=C\CC/C=C\CC/1
not listed: [7]
inactive: all other assays above

CCCC(C)CO (stereo not drawn)
not listed: [8] | [10] | [12]
inactive: all other assays above

CCCCOC(=O)[C@H](C)O
not listed: [9]
inactive: all other assays above

CC(C)[C@H]1CC[C@@H](C)CC1=O
not listed: [7]
inactive: all other assays above

Cc1cccc(C)c1NC(=O)CN1CCCCCC1
not listed: [8] | [19]
inactive: all other assays above

CC(C)Oc1ccc2c(=O)c(-c3ccccc3)coc2c1
active: [2] 376 nM and 266 nM
not listed: [10] | [11] | [18] | [20]
inactive: all other assays above

O=S(O)CO
not listed: [9] | [14] | [17]
inactive: all other assays above

CCOC=C(C(=O)OCC)C(=O)OCC
not listed: [18] | [19] | [20]
inactive: all other assays above
